Read-out in test [1]: Matrix Metallopeptidase 1 (MMP1), MMP1 (gene 4312)
As to the kind of experiment: BSK_BF4T_MMP1: BioMAP Diversity Plus: BF4T Assay for Matrix Metallopeptidase 1 (MMP1) Biomarker Activity (AID 2284270). As to conditions: primary human bronchial epithelial cells with fibroblasts. In outline:
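MMP-1 quantified by ELISA in primary human bronchial epithelial/dermal fibroblast co-cultures, 24 hours post-dosing, with DMSO as baseline; parallel sulforhodamine B staining (560 nm) tracks overt cytotoxicity.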

Read-out in test [2]: Matrix Metallopeptidase 3 (MMP3), MMP3 (gene 4314)
As to the kind of experiment: BSK_BF4T_MMP3: BioMAP Diversity Plus: BF4T Assay for Matrix Metallopeptidase 3 (MMP3) Biomarker Activity (AID 2284271). Particulars: primary human bronchial epithelial cells with fibroblasts. In short, it runs like this: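 MMP-3 level read by ELISA after 24 h chemical exposure of bronchial epithelial cell/dermal fibroblast co-cultures, fitted upward relative to DMSO. Parallel cultures stained with 0.1% SRB after TCA fixation gauge overt cytotoxicity.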

Read-out in test [3]: Tissue plasminogen activator (tPA), PLAT (gene 5327)
As to the kind of experiment: BSK_BF4T_tPA: BioMAP Diversity Plus: BF4T Assay for Tissue plasminogen activator (tPA) Biomarker Activity (AID 2284272). Particulars: primary human bronchial epithelial cells with fibroblasts. In short, it runs like this:
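tPA level quantified by ELISA at 24 h post-treatment in bronchial epithelial/dermal fibroblast co-cultures, gain of signal scored against DMSO baseline. Parallel cultures stained with 0.1% SRB (560 nm) to flag overt cytotoxicity.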

Read-out in test [4]: Plasminogen Activator Inhibitor-1 (PAI1), SERPINE1 (gene 5054)
As to the kind of experiment: BSK_BF4T_PAI1: BioMAP Diversity Plus: BF4T Assay for Plasminogen Activator Inhibitor-1 (PAI1) Biomarker Activity (AID 2284273). As to conditions: primary human bronchial epithelial cells with fibroblasts. In short, it runs like this: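 PAI-1 levels quantified by ELISA 24 h post-dosing in bronchial epithelial cell plus dermal fibroblast cultures. Signal gain referenced to DMSO baseline. Sulforhodamine B total-protein staining of parallel wells checked cytotoxicity.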

Test [5] is described as follows: BSK_BF4T_SRB: Viability Assessment in the BioMAP Diversity Plus: BF4T Assay (AID 2284274).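 On AC50: measured 24 h after compound addition.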 Particulars: primary human bronchial epithelial cells with fibroblasts. In outline: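 Cytotoxicity measured as total protein: cells fixed with 10% TCA, stained with 0.1% SRB, read at 560 nm. Bronchial epithelial/dermal fibroblast co-culture, 24 h after dosing, with positive-direction fitting relative to DMSO.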

Read-out in test [6]: urokinase Plasminogen Activator (uPA), PLAU (gene 5328)
As to the kind of experiment: BSK_BF4T_uPA: BioMAP Diversity Plus: BF4T Assay for urokinase Plasminogen Activator (uPA) Biomarker Activity (AID 2284275). As to conditions: primary human bronchial epithelial cells with fibroblasts. As to the method: (§1) BSK_BF4T is a cell-based, multiplexed-readout assay that uses bronchial epithelial cells and dermal fibroblasts, a human vascular primary cell, with measurements taken at 24 hours after chemical dosing in a microplate: 96-well plate.BSK_BF4TA is an assay component measured in the BSK_BF4T assay. It measures uPA antibody related to regulation of gene expression using ELISA technology.Data from the assay component BSK_BF4TA was analyzed at the endpoint, BSK_BF4TA, in the positive analysis fitting direction relative to DMSO as the negative control and baseline of activity. Using a type of binding reporter, gain or loss-of-signal activity can be used to understand protein changes. To generalize the intended target to other relatable targets, this assay endpoint is annotated to the 'protease' intended target family, where the subfamily is 'serine protease'.
(§2) The levels of cell surface (or secreted, indicated by the prefix "s") biomarker endpoints were measured by ELISA. Overt cytotoxicity to cells in confluent adherent cultures (all systems other than the BT system) was assessed by measuring total protein levels using sulforhodamine B (SRB) staining in parallel cultures at the time of biomarker measurements, indicated as SRB endpoints. For proliferation assays for adherent cell types, individual cell types are cultured at sub-confluence and relative cell numbers quantified by SRB staining at time points optimized for each system (48 h: 3C and CASM3C systems; 72 h: BT and HDF3CGF systems; 96 h: SAg system). SRB was performed by staining cells with 0.1% SRB after fixation with 10% TCA and reading wells at 560 nm.Viability and proliferation of PBMC (T cells) was quantified by Alamar Blue reduction for the SAg and BT systems. For PBMC viability (referred to as PBMC Cytotoxicity within the assay endpoint names), cells were plated (75,000/well in a 96-well plate) and then chemical samples added for 1 h before addition of activators, SEB and TSST-1 (20 ng/mL final concentration each). Cells were incubated for 90 h. Then, Alamar Blue (20 uL/well) (Invitrogen, Cat DAL1100) was added for 6 h, and the plates were read with a fluorescence microplate reader at 546/580 nm (excitation/emission). For PBMC proliferation, cells were plated and activated as above but incubated for only 16 h prior to addition of Alamar Blue. Plates were read after 6 h.

Read-out in test [7]: Matrix Metallopeptidase 9 (MMP9), MMP9 (gene 4318)
Put plainly: BSK_BF4T_MMP9: BioMAP Diversity Plus: BF4T Assay for Matrix Metallopeptidase 9 (MMP9) Biomarker Activity (AID 2284276). As to conditions: primary human bronchial epithelial cells with fibroblasts. The method, then: as §1, with “plate.BSK_BF4T_MMP9” for “plate.BSK_BF4TA”, “MMP-9” for “uPA”, “BSK_BF4T_MMP9” for “BSK_BF4TA”, “BSK_BF4T_MMP9,” for “BSK_BF4TA,”, “'matrix metalloproteinase'.” for “'serine protease'.”
as §2

Read-out in test [8]: Interleukin-8 (IL8), CXCL8 (gene 3576)
Put plainly: BSK_IMphg_IL8: BioMAP Diversity Plus: IMphg Assay for Interleukin-8 (IL8) Biomarker Activity (AID 2284277). As to conditions: primary human endothelial cells with macrophages. In outline: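 IL-8 levels were measured by ELISA 24 h after dosing in primary human venular endothelial cell–macrophage cultures, referenced to DMSO; parallel SRB staining monitored overt cytotoxicity.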

Read-out in test [9]: Intercellular Adhesion Molecule 1 (ICAM1), ICAM1 (gene 3383)
Put plainly: BSK_BE3C_ICAM1: BioMAP Diversity Plus: BE3C Assay for Intercellular Adhesion Molecule 1 (ICAM1) Biomarker Activity (AID 2284278). Particulars: primary human bronchial epithelial cells. In short, it runs like this:
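ICAM-1 quantified by ELISA and fitted against DMSO baseline, 24 h post-dosing in BE3C cultures of primary human lung bronchial epithelial cells. Cytotoxicity checked in parallel cultures by total protein SRB staining.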

Read-out in test [10]: Interferon-inducible T-cell alpha chemoattractant (ITAC), CXCL11 (gene 6373)
As to the kind of experiment: BSK_BE3C_ITAC: BioMAP Diversity Plus: BE3C Assay for Interferon-inducible T-cell alpha chemoattractant (ITAC) Biomarker Activity (AID 2284279). Particulars: primary human bronchial epithelial cells. In outline:
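Steps: dose human bronchial epithelial cells with chemical; incubate 24 h; measure I-TAC by ELISA; fit endpoint in positive direction against DMSO control. Cytotoxicity was checked in parallel cultures by SRB staining at harvest.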

Several values for one entry are separate records, joined by “and”; a condition that tells them apart may be missing. Equal values may be shown once. Some structures have more than one record in an assay (separate samples or runs), and their calls can disagree. Activity calls are given as the source filed them. How the source made its calls: active means hit-call score of the fitted dose curve at least 0.9, where 1 is the maximum; inactive means score below 0.9.

With `O=C(O)C(F)(F)C(F)(F)C(F)(F)C(F)(F)C(F)(F)F`, the outcome in test [1], in [2], in test [3], in [4], in test [5] and in test [6] was inactive. Moreover, the result in [7], in test [8], in test [9] and in test [10] was inactive.

Turning to `O=C(O)C(F)(F)C(F)(F)C(F)(F)C(F)(F)C(F)(F)C(F)(F)C(F)(F)C(F)(F)C(F)(F)F`, the AC50 in test [1] is 14.1 µM (active) and 11 µM (active); in [2] it was 18.5 µM (active) and 21.3 µM (active); in [3] it was 34.6 µM (active) and 17.3 µM (active); in [4], 22.9 µM (active) and 24.8 µM (active); in test [5], 17.7 µM (active) and 19.3 µM (active); in [6], 14.6 µM (active) and 18 µM (active). The AC50 in test [7] was 20 µM (active) and 20.5 µM (active); in [9], 16.9 µM (active) and 14.6 µM (active); in test [10], 12.8 µM (active) and 13.7 µM (active). Moreover, the result in test [8] was inactive.

Regarding `O=S(=O)(O)C(F)(F)C(F)(F)C(F)(F)C(F)(F)F`, the outcome in test [1], in test [2], in [3], in test [4], in test [5] and in test [6] was inactive. For the same compound, the result in test [7], in test [9] and in [10] was inactive. In addition, in [8], the AC50 was 30 µM (active) and 33.4 µM (active).

`O=S(=O)(O)C(F)(F)C(F)(F)C(F)(F)C(F)(F)C(F)(F)C(F)(F)F`: the outcome in test [1], in test [2], in test [3], in test [4], in test [5] and in [6] was inactive. The outcome in test [7], in test [8], in [9] and in test [10] was inactive. The AC50 in test [8] is 22.9 µM (active).

For the compound `NS(=O)(=O)C(F)(F)C(F)(F)C(F)(F)C(F)(F)C(F)(F)C(F)(F)C(F)(F)C(F)(F)F`, in test [1], the result was inactive. Moreover, the AC50 is 52.2 µM (active) and 49.7 µM (active) in test [2]; 51.4 µM (active) and 55 µM (active) in test [3]; 44 µM (active) and 45.9 µM (active) in test [4]; 45 µM (active) and 47.5 µM (active) in [5]; 48.2 µM (active) and 44.3 µM (active) in [6]; 23.3 µM (active) and 34 µM (active) in [7]. For the same compound, the AC50 is 52.1 µM (active) and 14.9 µM (active) in test [8]; 55 µM (active) and 53 µM (active) in test [9]; 43.2 µM (active) and 36.9 µM (active) in test [10].

Take `O=C(O)C(F)(F)C(F)(F)C(F)(F)C(F)(F)C(F)(F)C(F)(F)C(F)(F)C(F)(F)F`: the AC50 was 48.4 µM (active) and 51.1 µM (active) in test [1]; 47.4 µM (active) and 55.2 µM (active) in test [2]; 35.6 µM (active) and 27.7 µM (active) in test [3]; 47.5 µM (active) and 46.2 µM (active) in [4]; 43.3 µM (active) and 44 µM (active) in test [5]; 50.3 µM (active) and 54.7 µM (active) in test [6]. Moreover, the AC50 was 44.2 µM (active) and 45.2 µM (active) in test [7]; 15.8 µM (active) and 5.94 µM (active) in [8]; 56.4 µM (active) and 54.7 µM (active) in [9]; 49.1 µM (active) and 56 µM (active) in test [10].

In the case of `COc1ccc(O)c(C(C)(C)C)c1`, the outcome in test [9] and in test [10] was inactive.

Source of the values: PubChem BioAssay (EPA / NIEHS).
